For orientation: AC50 means the concentration giving half of the maximal activity seen.

Structures are written as SMILES. The source made the active and inactive calls. The calls were made as follows: active = hit-call score of the fitted dose curve at least 0.9, where 1 is the maximum; inactive = score below 0.9.

We go through 3 molecules from PubChem BioAssay (EPA / NIEHS).

In test [1] the target is Transcription factor E2F1 (Homo sapiens) (UniProt Q01094). In words: ATG_E2F_CIS: Attagene CIS-FACTORIAL HepG2 Assay for human E2F Transcription Factor 1 (AID 2282935). The note with it: HepG2 Attagene cis-reporter, E2F reporter RNA transcripts; actives raise or lower the signal. An outline of the steps:
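First, HepG2 cells were transfected with reporter transcription units. Next, they were dosed for 24 h. Then RNA was isolated, converted to cDNA, PCR-amplified, FAM-labeled, HpaI-digested and analyzed by capillary electrophoresis.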

The nature of test [2]: ATG_E_Box_CIS: Attagene CIS-FACTORIAL HepG2 Assay for human Enhancer Box (E-box) (AID 2282936). The note with it: HepG2 E-box cis-reporter transcription, actives raise or lower the signal. The essentials:
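Endogenous transcription factor activity was sensed in human HepG2 liver cells through transfected cis-promoter reporter units. After 24 h of dosing, total RNA was reverse-transcribed and reporter cDNA resolved by capillary electrophoresis.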

A short description of test [3]: ATG_M_61_CIS: Attagene CIS-FACTORIAL HepG2 Assay for M61 Transcription Factor (Internal Marker) (AID 2282937). The note with it: HepG2 Attagene CIS-FACTORIAL M61 internal marker reporter; actives raise or lower the signal. The essentials:
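Readout is reporter mRNA by RT-PCR, fluorescent primer extension and capillary electrophoresis, with gain or loss fitted relative to DMSO. Transfected HepG2 cells carrying endogenous-TF-driven cis reporters were exposed to chemicals for 24 hours.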

Test [4] is described as follows: ATG_EGR_CIS: Attagene CIS-FACTORIAL HepG2 Assay for human Early Growth Response 1 (EGR1) (AID 2282938). The note with it: HepG2 Attagene CIS-FACTORIAL EGR reporter mRNA; actives raise or lower the signal. The essentials:
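After 24 h compound exposure, RNA from reporter-transfected HepG2 cells was reverse-transcribed, PCR-amplified, fluorescently labelled and resolved by capillary electrophoresis. EGR1 reporter transcript changes, up or down, were fitted against DMSO, reflecting endogenous transcription-factor activity.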

Test [5] is described as follows: ATG_M_19_CIS: Attagene CIS-FACTORIAL HepG2 Assay for M19 Transcription Factor (Internal Marker) (AID 2282939). The note with it: HepG2 Attagene CIS-FACTORIAL M19 internal marker reporter; actives raise or lower the signal. The essentials: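 Readout: fluorescent reporter-transcript fragments by capillary electrophoresis after RT-PCR. Human HepG2 liver cells carried transfected MRTU constructs reporting endogenous transcription-factor activity; exposure 24 h. Gain or loss of signal fitted relative to DMSO.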

Test [6] is described as follows: ATG_ERE_CIS: Attagene CIS-FACTORIAL HepG2 Assay for Estrogen Response Element (ERE) (AID 2282940). The note with it: HepG2 ERE cis-reporter, Attagene RNA transcript; actives raise or lower the signal. The essentials: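 Readout: reporter mRNA induction by RT-PCR, FAM-labelled primer extension, HpaI digestion and capillary electrophoresis, 24 h after dosing transfected HepG2 cells. Endogenous transcription factors act on cis-element-regulated reporters. Gain or loss fitted against DMSO.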

Test [7] can be described thus: ATG_Ets_CIS: Attagene CIS-FACTORIAL HepG2 Assay for human Erythroblast Transformation Specific (ETS) (AID 2282941). The note with it: HepG2 ETS cis-reporter transcription, actives raise or lower the signal. The essentials: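 Multiplexed reporter transcript profiling: HepG2, 24 h treatment, total RNA to cDNA, PCR, 6-FAM labelling, HpaI cut, capillary electrophoresis. Gain- or loss-of-signal fitted against DMSO.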

Test [8] has as its target Hepatocyte nuclear factor 3-beta (Homo sapiens) (UniProt Q9Y261). The test can be described thus: ATG_FoxA2_CIS: Attagene CIS-FACTORIAL HepG2 Assay for human Forkhead box A2 (FOXA2) (AID 2282942). The note with it: HepG2 cis-reporter transcription factor activity, 24 h; actives raise or lower the signal. An outline of the steps:
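Endogenous transcription factor activity is captured via cis-element-driven reporter transcripts in transfected HepG2. Total RNA taken at 24 h post-dosing; labelled RT-PCR products resolved by capillary electrophoresis. Gain or loss fitted versus DMSO.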

Test [9] is described as follows: ATG_FoxO_CIS: Attagene CIS-FACTORIAL HepG2 Assay for human Forkhead box O (FoxO) (AID 2282943). The note with it: HepG2 Attagene cis-reporter, FoxO element, mRNA; actives raise or lower the signal. An outline of the steps: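 HepG2 cells transiently transfected with cis-promoter-driven multiple reporter transcription units; 24 h after chemical dosing, reporter mRNA quantified by RT-PCR, fluorescent primer extension, HpaI digestion and capillary electrophoresis. Bidirectional fitting versus DMSO baseline.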

Test [10] in a line: ATG_GATA_CIS: Attagene CIS-FACTORIAL HepG2 Assay for human GATA Binding Protein (AID 2282944). The note with it: HepG2 GATA cis-element reporter, Attagene multiplex mRNA; actives raise or lower the signal. The essentials: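 Read-out: fluorescent reporter mRNA fragments resolved by capillary electrophoresis after RT-PCR. Human liver HepG2 cells carried transiently transfected cis-regulated reporter constructs; chemicals incubated 24 h; gain or loss of signal fitted relative to DMSO.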

Test [11] in a line: ATG_GLI_CIS: Attagene CIS-FACTORIAL HepG2 Assay for human Zinc Finger Protein GLI1 (AID 2282945). The note with it: HepG2, Attagene cis-factorial reporter mRNA, GLI element; actives raise or lower the signal. An outline of the steps:
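HepG2 cells transiently transfected with cis-promoter multiplexed reporter units report endogenous transcription factor activity. After 24 h chemical exposure, reporter mRNA was quantified by RT-PCR, 6-FAM labelling, HpaI digestion and capillary electrophoresis, with bidirectional fitting against DMSO.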

Test [12] addresses Bile acid receptor (Homo sapiens) (UniProt Q96RI1). The test can be described thus: ATG_IR1_CIS: Attagene CIS-FACTORIAL HepG2 Assay for human Nuclear Receptor Subfamily 1 Group H Member 4 (NR1H4), IR1 submotif (AID 2282946). The note with it: IR1 reporter transcription, actives raise or lower the signal. The essentials: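 Readout: reporter transcript levels by RT-PCR with fluorescent capillary electrophoresis, from HepG2 cells transiently transfected with multiplexed cis-regulated reporters and dosed 24 h. Gain- or loss-of-signal fitted versus DMSO negative control.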

The nature of test [13]: ATG_GRE_CIS: Attagene CIS-FACTORIAL HepG2 Assay for human Glucocorticoid Response Elements (GRE) (AID 2282947). The note with it: HepG2 GRE cis-reporter, Attagene multiplex mRNA; actives raise or lower the signal. The essentials:
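Cells (HepG2) bearing transfected cis-promoter reporter transcription units were treated with chemical for 24 hours. Reporter mRNA was measured via RT-PCR with capillary electrophoresis, and activity was fitted in both directions relative to DMSO.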

Test [14] can be described thus: ATG_ISRE_CIS: Attagene CIS-FACTORIAL HepG2 Assay for human Interferon Regulatory Factor 1 (IRF1) binding to an Interferon-Stimulated Response Element (ISRE) (AID 2282948). The note with it: HepG2 ISRE cis-reporter (Attagene), mRNA transcription readout; actives raise or lower the signal. An outline of the steps: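 Signal reflects induction or loss of ISRE-linked reporter mRNA in transiently transfected HepG2 cells after a 24 h treatment, detected by fluorescent RT-PCR fragments on capillary electrophoresis and normalised to DMSO.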

Test [15] can be described thus: ATG_M_32_CIS: Attagene CIS-FACTORIAL HepG2 Assay for M32 Transcription Factor (Internal Marker) (AID 2282949).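 Also: background control marker of the multiplexed CIS panel rather than a real target.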 The note with it: HepG2 Attagene cis-factorial M32 reporter, mRNA; actives raise or lower the signal. An outline of the steps:
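HepG2 transfectants (cis-regulated reporter transcription units) dosed 24 h. Reporter mRNA by RT-PCR plus CE, analysed as gain or loss relative to DMSO.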

The nature of test [16]: ATG_M_06_CIS: Attagene CIS-FACTORIAL HepG2 Assay for M06 Transcription Factor (Internal Marker) (AID 2282950). The note with it: HepG2 Attagene CIS-FACTORIAL M06 internal marker reporter; actives raise or lower the signal. An outline of the steps: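 Terse: HepG2, transient MRTU transfection (FuGene 6), 24 h dosing; total RNA, oligo(dT) RT, PCR, FAM label, HpaI cut, capillary electrophoresis; bidirectional fit vs DMSO baseline; background-control endpoint.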

Test [17] deals with Hypoxia-inducible factor 1-alpha (Homo sapiens) (UniProt Q16665). In words: ATG_HIF1a_CIS: Attagene CIS-FACTORIAL HepG2 Assay for human Hypoxia Inducible Factor 1 (HIF1A) (AID 2282951). The note with it: HepG2 Attagene cis-factorial HIF1a reporter transcription; actives raise or lower the signal. An outline of the steps:
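Activity is fitted in both directions relative to DMSO. Reporter transcripts are read by RT-PCR, fluorescent primer extension and capillary electrophoresis after 24 h chemical treatment. The cells are HepG2 carrying transiently transfected cis-element-driven reporter units responding to endogenous factors.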

The target in test [18] is Hepatocyte nuclear factor 6 (Homo sapiens) (UniProt Q9UBC0). The test can be described thus: ATG_HNF6_CIS: Attagene CIS-FACTORIAL HepG2 Assay for human Hepatocyte Nuclear Factor 6 (HNF6) (AID 2282952). The note with it: HepG2 Attagene cis-factorial HNF6 reporter transcription; actives raise or lower the signal. The essentials: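 Activity values derive from bidirectional fitting against DMSO of reporter mRNA levels, measured by capillary electrophoresis of labelled RT-PCR products from HepG2 cells exposed 24 h.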
Hepatocyte nuclear factor 6 (Homo sapiens), sequence (Q9UBC0 whole entry, looked up): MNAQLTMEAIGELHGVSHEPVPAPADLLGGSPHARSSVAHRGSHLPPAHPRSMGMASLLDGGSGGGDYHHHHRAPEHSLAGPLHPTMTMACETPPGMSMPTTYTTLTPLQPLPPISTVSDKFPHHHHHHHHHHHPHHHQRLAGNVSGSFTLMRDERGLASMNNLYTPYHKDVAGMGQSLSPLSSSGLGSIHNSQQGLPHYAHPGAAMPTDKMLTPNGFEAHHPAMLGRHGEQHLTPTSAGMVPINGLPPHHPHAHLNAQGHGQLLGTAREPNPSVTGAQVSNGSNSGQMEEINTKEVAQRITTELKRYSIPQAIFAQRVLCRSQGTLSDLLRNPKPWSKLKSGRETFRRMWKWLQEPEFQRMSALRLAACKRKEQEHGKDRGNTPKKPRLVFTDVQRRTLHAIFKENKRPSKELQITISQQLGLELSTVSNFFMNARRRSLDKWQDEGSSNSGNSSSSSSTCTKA

Test [19] has as its target Heat shock factor protein 1 (Homo sapiens) (UniProt Q00613). The test can be described thus: ATG_HSE_CIS: Attagene CIS-FACTORIAL HepG2 Assay for human Heat Shock Transcription Factor 1 (HSE) (AID 2282953). The note with it: HepG2 HSE cis-reporter, Attagene RNA transcription; actives raise or lower the signal. An outline of the steps: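 Read-out: fluorescence of reporter-specific RT-PCR fragments separated by capillary electrophoresis. HepG2 carrying transfected cis-element reporter units; 24 h dosing; activity fitted in both directions relative to DMSO baseline.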

The nature of test [20]: ATG_MRE_CIS: Attagene CIS-FACTORIAL HepG2 Assay for human Metal Responsive Element (MRE) (AID 2282954). The note with it: HepG2 MRE cis-reporter transcription, Attagene multiplex; actives raise or lower the signal. The essentials:
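Cells were transfected with cis-promoter reporter transcription units, then dosed for 24 h. RNA was reverse-transcribed, amplified, fluorescently labelled and resolved by capillary electrophoresis, and activity was fitted in both directions relative to DMSO.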

Hepatocyte nuclear factor 3-beta (Homo sapiens), sequence (Q9Y261 whole entry, looked up): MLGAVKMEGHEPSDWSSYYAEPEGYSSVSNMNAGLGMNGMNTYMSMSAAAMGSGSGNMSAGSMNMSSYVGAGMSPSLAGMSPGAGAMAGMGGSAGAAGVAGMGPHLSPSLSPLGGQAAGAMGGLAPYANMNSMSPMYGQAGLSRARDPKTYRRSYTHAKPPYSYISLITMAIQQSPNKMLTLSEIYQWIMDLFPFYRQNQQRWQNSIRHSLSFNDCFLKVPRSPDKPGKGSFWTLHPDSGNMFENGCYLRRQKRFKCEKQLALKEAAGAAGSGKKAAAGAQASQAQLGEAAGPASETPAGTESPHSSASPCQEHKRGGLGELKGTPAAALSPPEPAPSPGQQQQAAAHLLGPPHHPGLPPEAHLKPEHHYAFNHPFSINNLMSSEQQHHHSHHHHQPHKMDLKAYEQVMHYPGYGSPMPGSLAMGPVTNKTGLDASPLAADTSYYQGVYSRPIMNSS
Heat shock factor protein 1 (Homo sapiens), sequence (Q00613 whole entry, looked up, the tested form may be a part): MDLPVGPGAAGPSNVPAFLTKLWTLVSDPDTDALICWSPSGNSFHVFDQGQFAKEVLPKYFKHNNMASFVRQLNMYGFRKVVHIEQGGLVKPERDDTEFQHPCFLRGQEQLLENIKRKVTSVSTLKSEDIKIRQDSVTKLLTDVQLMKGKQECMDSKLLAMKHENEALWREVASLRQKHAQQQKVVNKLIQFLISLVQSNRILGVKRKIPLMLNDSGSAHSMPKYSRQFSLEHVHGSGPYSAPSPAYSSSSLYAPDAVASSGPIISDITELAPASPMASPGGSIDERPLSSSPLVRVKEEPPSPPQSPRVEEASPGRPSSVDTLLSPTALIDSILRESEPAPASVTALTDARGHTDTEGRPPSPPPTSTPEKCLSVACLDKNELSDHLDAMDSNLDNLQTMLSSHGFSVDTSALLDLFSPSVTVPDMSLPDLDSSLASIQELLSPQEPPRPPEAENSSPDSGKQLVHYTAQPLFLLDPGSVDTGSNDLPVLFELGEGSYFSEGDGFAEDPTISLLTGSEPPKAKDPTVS
Hypoxia-inducible factor 1-alpha (Homo sapiens), sequence (Q16665 whole entry, looked up): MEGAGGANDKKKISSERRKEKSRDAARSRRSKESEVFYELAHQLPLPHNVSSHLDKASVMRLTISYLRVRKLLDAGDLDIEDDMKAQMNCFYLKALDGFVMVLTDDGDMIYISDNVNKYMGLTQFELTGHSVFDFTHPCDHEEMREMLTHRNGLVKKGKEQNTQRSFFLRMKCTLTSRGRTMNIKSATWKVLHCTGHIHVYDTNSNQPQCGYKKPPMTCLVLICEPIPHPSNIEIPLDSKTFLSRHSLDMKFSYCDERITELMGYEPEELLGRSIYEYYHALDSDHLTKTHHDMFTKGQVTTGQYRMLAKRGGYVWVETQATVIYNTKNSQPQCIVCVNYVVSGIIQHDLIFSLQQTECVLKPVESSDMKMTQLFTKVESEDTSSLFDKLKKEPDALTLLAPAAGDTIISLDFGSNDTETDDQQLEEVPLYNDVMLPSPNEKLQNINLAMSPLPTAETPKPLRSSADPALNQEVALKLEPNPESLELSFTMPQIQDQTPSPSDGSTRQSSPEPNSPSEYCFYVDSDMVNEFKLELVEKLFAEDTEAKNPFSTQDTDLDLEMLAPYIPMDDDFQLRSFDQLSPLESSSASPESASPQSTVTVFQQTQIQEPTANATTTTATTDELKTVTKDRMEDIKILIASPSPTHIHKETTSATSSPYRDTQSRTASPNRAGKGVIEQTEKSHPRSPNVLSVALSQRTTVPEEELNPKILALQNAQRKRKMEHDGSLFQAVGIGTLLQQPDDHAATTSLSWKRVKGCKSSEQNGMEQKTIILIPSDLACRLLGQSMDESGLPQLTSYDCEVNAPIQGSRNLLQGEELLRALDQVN
Transcription factor E2F1 (Homo sapiens), sequence (Q01094 whole entry, looked up): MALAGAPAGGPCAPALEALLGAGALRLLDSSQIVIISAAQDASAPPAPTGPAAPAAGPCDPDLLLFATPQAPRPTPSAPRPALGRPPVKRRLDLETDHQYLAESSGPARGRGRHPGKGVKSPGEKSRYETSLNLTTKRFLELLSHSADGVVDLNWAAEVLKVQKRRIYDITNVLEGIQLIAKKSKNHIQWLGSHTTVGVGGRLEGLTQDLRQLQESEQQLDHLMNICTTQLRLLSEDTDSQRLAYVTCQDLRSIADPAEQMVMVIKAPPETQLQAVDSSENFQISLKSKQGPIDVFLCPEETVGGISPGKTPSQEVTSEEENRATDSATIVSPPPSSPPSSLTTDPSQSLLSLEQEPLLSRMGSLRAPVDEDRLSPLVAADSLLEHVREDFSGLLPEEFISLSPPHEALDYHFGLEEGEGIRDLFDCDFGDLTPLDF
Bile acid receptor (Homo sapiens), sequence (Q96RI1 whole entry, looked up): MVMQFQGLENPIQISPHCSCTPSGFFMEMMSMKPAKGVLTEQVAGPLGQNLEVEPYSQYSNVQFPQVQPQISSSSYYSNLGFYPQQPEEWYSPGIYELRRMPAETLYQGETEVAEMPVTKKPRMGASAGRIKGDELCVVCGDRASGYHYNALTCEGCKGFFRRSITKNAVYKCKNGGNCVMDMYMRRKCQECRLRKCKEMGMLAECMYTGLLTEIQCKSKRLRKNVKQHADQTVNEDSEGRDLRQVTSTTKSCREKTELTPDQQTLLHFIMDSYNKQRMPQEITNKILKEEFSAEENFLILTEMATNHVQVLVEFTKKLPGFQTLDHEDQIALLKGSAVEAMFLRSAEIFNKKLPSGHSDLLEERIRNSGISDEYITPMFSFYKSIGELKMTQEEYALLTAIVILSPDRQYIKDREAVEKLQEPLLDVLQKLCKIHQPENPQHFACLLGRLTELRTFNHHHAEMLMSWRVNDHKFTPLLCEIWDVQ

Turning to `CCOP(=S)(S)OCC`, the call in test [1], in [2], in test [3], in test [4], in [5] and in [6] was inactive. The molecule was called inactive in test [7], in [8], in test [9], in test [10], in test [11] and in test [12]. Also, the call in test [13], in test [14], in test [15], in test [16], in test [17] and in test [18] was inactive. Moreover, the outcome in test [20] was inactive. The AC50 in test [19] was 157 µM (active).
Consider `COC(N)=O`, for which the result in test [1], in test [2], in [3], in test [4], in test [5] and in test [6] was inactive. For the same molecule, the outcome in [7], in test [8], in test [9], in test [10], in test [11] and in [12] was inactive. The call in test [13], in test [14], in test [15], in [16], in [18] and in [19] was inactive. Further, the outcome in test [20] was inactive. The AC50 in [17] is 100 µM (active).
In the case of `O=P(OCC(Br)CBr)(OCC(Br)CBr)OCC(Br)CBr` (stereo not given), the result in [1], in [2], in test [3], in [5], in test [6] and in [7] was inactive. Moreover, the outcome in [8], in [9], in [10], in test [11], in [12] and in test [13] was inactive. In addition, the result in test [15], in test [16], in [18] and in [19] was inactive. Besides, the AC50 in test [4] was 7.19 µM (active); in test [14] it was 10.3 µM (active); in test [17] it was 16.3 µM (active); in [20], 24.9 µM (active).
